Compound activity deposited in PubChem by National Center for Advancing Translational Sciences (NCATS).
HP1b chromo inh: HTS for Inhibitors of HP1-beta Chromodomain Interactions with Methylated Histone Tails | Chromobox protein homolog 1 (Homo sapiens), P83916 | AlphaScreen HP1-beta / biotin-H3K9me3 peptide binding | Potency, µM (top dose mostly 114 µM), actives largely listed as inhibitors | actives 0.56% (n = 390,000) | AID 540317, 2011; note: nearly all actives have a fitted effect of over 70% in size
Target sequence (P83916 whole entry, looked up): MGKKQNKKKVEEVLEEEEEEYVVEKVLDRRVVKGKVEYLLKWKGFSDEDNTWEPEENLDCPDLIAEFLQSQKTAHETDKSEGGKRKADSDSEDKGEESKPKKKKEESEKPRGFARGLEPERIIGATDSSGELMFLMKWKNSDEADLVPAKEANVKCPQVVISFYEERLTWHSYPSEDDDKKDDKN
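HP1-beta protein (50 nM final) preincubated 30 min at room temperature with biotinylated H3(1-18)K9me3 peptide (50 nM) in PBS pH 7.4, 0.01% Tween-20, then compound added for 30 min. AlphaScreen streptavidin donor/nickel chelate acceptor beads (10 ug/mL final), 30 min dark, luminescence read.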
PLK1 PBD block: qHTS for Inhibitors of PLK1-PDB (polo-like kinase 1 - polo-box domain): Primary Screen | Serine/threonine-protein kinase PLK1 (Homo sapiens), P53350 | Plk1 PBD binding of FITC phosphopeptide, fluorescence polarization | Potency, µM, usual class: inhibitors | actives 2.8% (n = 360,000) | AID 720504, 2013; note: series mostly up to about 57 µM; nearly all actives have a fitted effect of over 65% in size
G9a block: qHTS Assay for Inhibitors of Histone Lysine Methyltransferase G9a | G9a H3K9 monomethylation, AlphaScreen, 2 h | Potency, µM (series often up to 102 µM), actives largely listed as inhibitors | actives 8.8% (n = 350,000) | AID 504332, 2011; note: nearly all actives have a fitted effect of over 75% in size
Target sequence (Q96KQ7 913-1193 limits assumed): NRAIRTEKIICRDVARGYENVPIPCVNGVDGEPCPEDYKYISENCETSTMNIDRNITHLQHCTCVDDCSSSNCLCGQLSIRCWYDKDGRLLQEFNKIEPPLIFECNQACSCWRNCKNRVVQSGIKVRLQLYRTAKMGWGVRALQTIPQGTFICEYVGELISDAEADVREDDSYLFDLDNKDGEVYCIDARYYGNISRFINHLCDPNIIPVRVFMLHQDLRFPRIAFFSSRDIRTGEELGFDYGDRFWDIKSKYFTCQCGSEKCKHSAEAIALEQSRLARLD
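G9a (20 nM) was preincubated 15 min with compound, then reacted 2 h at room temperature with 500 nM biotin-H3K9 peptide and 20 µM SAM. Monomethyl-H3K9 detected by AlphaScreen using anti-H3K9me1 antibody.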
BAZ2B inh: qHTS Assay for Inhibitors of BAZ2B. Bromodomain adjacent to zinc finger domain protein 2B (Homo sapiens), Q9UIF8. AlphaScreen BAZ2B-H3K14Ac peptide displacement. Potency, µM (highest dose often 114 µM), usual class: inhibitors. actives 4.4% (n = 360,000). AID 504333, 2011; note: nearly all actives have a fitted effect of over 60% in size
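AlphaScreen luminescence quantifies BAZ2B engagement of H3K14Ac peptide; the protein and biotinylated peptide are both at 50 nM final, buffer PBS pH 7.4 with 0.01% Tween-20, all steps at room temperature.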
JMJD2A Tudor inh: qHTS Assay for Inhibitors of JMJD2A-Tudor Domain; Lysine-specific demethylase 4A (Homo sapiens), O75164; AlphaScreen JMJD2A-Tudor / H3K4me3 peptide binding; Potency, µM (titrated, usually from 114 µM), actives largely listed as inhibitors; actives 4.4% (n = 390,000); AID 504339, 2011; note: nearly all actives have a fitted effect of over 50% in size
VDR inhibitor: Inhibitors of the vitamin D receptor (VDR): qHTS. Vitamin D3 receptor (Homo sapiens), P11473. VDR-SRC2-3 peptide fluorescence polarization, 2 h. Potency, µM, hits mostly inhibitors. actives 0.93% (n = 400,000)
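Reagent solutions, kept cold and dark, are dispensed first; compounds are then pinned in at 23 nl, plates briefly spun, and incubated 2 h at ambient temperature. Inhibition of VDR–SRC2-3 peptide binding is read by fluorescence polarization.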
Each line names hits and unclear results; the compound was inactive in the other large screens; ! = not active in a repeat. In the library only some 11% were active in any assay of this set; here they are far more common. Calls come from the whole dose curve; as a rule, active = well fitted curve in the direction sought with a large enough effect; inconclusive = small, poorly fitted or top-dose-only effect, or another doubt; inactive = no such curve, though single readings can be large; an effect the other way counts as inactive or inconclusive.

CCCCN(Cc1ccc(C(=O)N[C@H](C(=O)O)C(C)C)cc1)C(=O)C(c1ccccc1)c1ccccc1	PLK1 PBD block inconclusive, JMJD2A Tudor inh 89µM (no result: G9a block, BAZ2B inh)
CCOC(=O)CNS(=O)(=O)c1cc(-c2nn(C)c(=O)c3ccccc23)ccc1C	G9a block inconclusive, BAZ2B inh 56µM, JMJD2A Tudor inh inconclusive
Cc1ccc(Nc2c(-c3ccc(N4CCOCC4)cc3)nc3c(C)cccn23)cc1	G9a block inconclusive, JMJD2A Tudor inh inconclusive (no result: PLK1 PBD block)
CN1C(=O)C[C@@H](C(=O)N[C@@H](Cc2cnc[nH]2)C(=O)N2CCC[C@H]2C(N)=O)NC1=O	none (no result: HP1b chromo inh, PLK1 PBD block, BAZ2B inh, JMJD2A Tudor inh)
CCN(CC)C(=O)/C=C/c1ccc(OC)c(S(=O)(=O)N2CCCCC2)c1	BAZ2B inh inconclusive
N#CC1=C(N)N(c2ccc(Br)cc2)C2=C(C(=O)CCC2)C1c1cccnc1 (stereo not drawn)	G9a block 11.2µM, VDR inhibitor inconclusive
COc1ccc(-n2c(=O)/c(=C\c3cccs3)s/c2=C(/C#N)C(=O)N2CCN(C)CC2)cc1	G9a block 50µM
O=C(c1ccncc1)N(c1ccc2oc3c(c2c1)CCCC3)S(=O)(=O)c1ccc(F)cc1	G9a block 79µM, BAZ2B inh inconclusive
COc1ccc(/C=C/C(=O)c2ccc(OC)cc2OC)cc1	VDR inhibitor inconclusive
CCOC(=O)c1cc(-c2ccccc2)sc1NC(=O)CC	HP1b chromo inh inconclusive, PLK1 PBD block 21µM, G9a block 56µM, VDR inhibitor inconclusive
C#CCOCCOCCOCCNc1nc(N2CCN(C(=O)Cn3cc(CCCN=C(N)N)nn3)CC2)nc(N2CCN(C(=O)[C@H]([C@@H](C)CC)n3cc(CCC(=O)O)nn3)CC2)n1	none
C/C(Cc1ccccc1)=N\NC(=O)CNC(=O)c1ccccc1	none
CCOc1ccccc1NC(=O)CN(C)S(=O)(=O)c1cnc[nH]1	none
COc1ccc(N2CCN(c3nc(Nc4ccc(F)cc4)nc(OC)n3)CC2)cc1	none (no result: HP1b chromo inh, PLK1 PBD block, JMJD2A Tudor inh, VDR inhibitor)
N#CCSc1nnc(-c2sc3ccccc3c2Cl)o1	none
Cc1ccn2c(NC3CCCC3)c(-c3ccccn3)nc2c1	G9a block inconclusive, BAZ2B inh 50µM, JMJD2A Tudor inh 50µM
Cc1ccc(-c2cc(C(F)(F)F)c(C#N)c(=O)[nH]2)cc1	none
COC(=O)C(CC(C)C)NS(=O)(=O)c1ccccc1Br (stereo not drawn)	none (no result: PLK1 PBD block, G9a block, BAZ2B inh)
CSCC[C@H](NC(=O)[C@H](CC(C)C)NC(=O)CCNC(=O)[C@@H](NC(=O)[C@H](Cc1ccccc1)NC(=O)[C@H](CO)NC(=O)[C@@H](N)CC(=O)O)C(C)C)C(N)=O	none (no result: HP1b chromo inh, PLK1 PBD block, G9a block, BAZ2B inh, JMJD2A Tudor inh)
CCC(C)c1ccc(OCCn2ccnc2)cc1 (stereo not drawn)	G9a block inconclusive, BAZ2B inh 50.1µM, JMJD2A Tudor inh 20µM
O=C(Cc1ccc(S(=O)(=O)N2CCOCC2)s1)NC1CCCCC1	G9a block 13µM, BAZ2B inh 50µM, JMJD2A Tudor inh inconclusive
N[C@@H](CSS(=O)(=O)O)C(=O)O	VDR inhibitor 10µM! (no result: HP1b chromo inh, PLK1 PBD block, BAZ2B inh, JMJD2A Tudor inh)
Cc1ccc(-n2nc(C)c3c(C)cc(=O)n(CC(=O)NCc4ccc(OC(C)C)cc4)c32)cc1	none (no result: PLK1 PBD block)
COc1ccc(-c2cc(C(F)(F)F)n3nc(C(=O)N4CCN(C(=O)c5ccco5)CC4)cc3n2)cc1	none
Cc1cc(C)cc(CC(Cc2nc3ccccc3[nH]2)c2nc3ccccc3[nH]2)c1 (stereo not drawn)	G9a block inconclusive, JMJD2A Tudor inh inconclusive
COC(=O)c1cc(O)cc(OC)c1Oc1cc(C)cc(O)c1C(=O)O	HP1b chromo inh inconclusive, G9a block inconclusive, BAZ2B inh 8.91µM, JMJD2A Tudor inh 20µM, VDR inhibitor inconclusive
Nc1cc2c(cc1[N+](=O)[O-])OCCO2	VDR inhibitor inconclusive
NS(=O)(=O)c1ccc(NC(=O)CSc2nc3c(cnn3-c3ccccn3)c(=O)[nH]2)cc1	G9a block 40µM, JMJD2A Tudor inh inconclusive
CCOc1cc2[nH]c(=S)n(Cc3ccc(C(=O)O)cc3)c(=O)c2cc1OCC	G9a block 18µM, JMJD2A Tudor inh inconclusive
COc1ccc(Cn2c(CCC(=O)NCCC(C)C)nc3ncccc3c2=O)cc1	none
CCN1CCN(CC(=O)Nc2c(OC)cccc2OC)CC1	HP1b chromo inh 44.7µM, G9a block 39.8µM, BAZ2B inh 17.8µM, JMJD2A Tudor inh 5.01µM
Cc1ccccc1CN1CCc2nc(Nc3ccc4c(c3)OCCO4)ncc2C1	G9a block inconclusive, BAZ2B inh 22µM, JMJD2A Tudor inh 35µM (no result: PLK1 PBD block)
CCOC(=O)C1CCN(C(=O)CC(C)S(=O)(=O)c2ccc3c(c2)NC(=O)CO3)CC1 (stereo not drawn)	G9a block 70.8µM
CC1CCN(C(=O)CCc2nnc3ccc(N4CCC5(CC4)OCCO5)nn23)CC1	none
C#CCN1C(=O)C(O)(CC(=O)/C=C/c2ccco2)c2ccccc21 (stereo not drawn)	G9a block 50µM, BAZ2B inh inconclusive
COc1ccccc1CNC(=O)CCS(=O)(=O)Cc1ccc(C)cc1	PLK1 PBD block 27µM, G9a block inconclusive, VDR inhibitor inconclusive
Cc1c(NC(=O)c2ccco2)c(=O)n(-c2ccccc2)n1C	none
Cc1ccccc1-n1ncc2c1CC(C)(C)CC2NC(=O)c1cn[nH]c1C (stereo not drawn)	PLK1 PBD block 30µM, JMJD2A Tudor inh inconclusive, VDR inhibitor inconclusive
COc1ccc(Cn2c3nc4ccccc4nc3c3c(=O)n(Cc4ccco4)c(C)nc32)cc1	G9a block inconclusive, BAZ2B inh 50µM (no result: HP1b chromo inh, PLK1 PBD block, JMJD2A Tudor inh, VDR inhibitor)
Cc1ccc(C)c(NC(=O)CN2C(=O)COc3ccc(S(=O)(=O)N4CCCC4)cc32)c1	none
CCC(=O)Nc1ccc(Cl)c(NC(=S)NC(=O)c2ccco2)c1	PLK1 PBD block 26.7µM, G9a block inconclusive
COc1ccc(CCNS(=O)(=O)c2cccc(C(=O)O)c2)cc1OC	HP1b chromo inh inconclusive, PLK1 PBD block 3.4µM
Cc1cc(-c2nnc3sc(C4CCCCC4)nn23)n[nH]1	HP1b chromo inh inconclusive, PLK1 PBD block 27µM
COc1ccc2oc(=O)c(C(=O)NCCc3c(C)[nH]c4ccc(F)cc34)cc2c1	none (no result: PLK1 PBD block)
CCc1ccccc1NC1=NCC(=O)N1Cc1ccc2c(c1)OCO2	PLK1 PBD block 30µM
Cc1ccc(-n2c(=O)c3c(c4cc(C)ccc4n3C)n(Cc3ccc(F)cc3)c2=O)cc1	none (no result: PLK1 PBD block)
C=C(C)CSc1nnc([C@@H]2CCCN2C(=O)OC(C)(C)C)o1	none
